According to PubChem BioAssay (NCATS):
Inconclusive results are not listed. Calls of active or inactive are those of the source. Unless noted, the call rests on the fitted dose curve; in most records, active means well fitted curve in the direction sought with a large enough effect; inconclusive means small, poorly fitted or top-dose-only effect, or another doubt; inactive means no such curve, though single readings can be large; an effect the other way counts as inactive or inconclusive.

What was measured:
[1] = target: Lysosomal acid glucosylceramidase (Homo sapiens) (UniProt P04062); assay: Glucocerebrosidase-p2 (AID 348; in the data active means potency below about 10 µM; further: potency means the concentration at half of the fitted maximal effect); conditions: purified GBA, blue fluorogenic substrate, 40 min
How it was run: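 Normal human glucocerebrosidase (0.2 nM) with blue fluorogenic substrate (80 uM final) in citrate/phosphate pH 5.9 with 10mM sodium taurocholate, 0.01% tween-20; 40 min RT, NaOH/glycine stop; fluorescence Ex 365/Em 440; AC50 from a titration from 0.6 nM upwards.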

[2] = AP1 Signaling Pathway (AID 357; active means well fitted curve in either direction with a large enough effect, not every such curve was filed as active; further: on the % scale 0 is the no-effect control and ±100 the full control effect); conditions: ME-180 AP-1-bla reporter, EGF-induced, beta-lactamase ratio, 5 h; at 7.69 µM (top of the series) unless noted
How it was run: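 Titration-series screen for positive or negative modulators of EC50 EGF-induced signaling in ME-180 cells carrying an AP-1-driven beta-lactamase reporter. After 5 hours at 37 degrees Celsius, CCF4 460nm/530nm emission ratio gave %Activity; AC50 values derived.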

[3] = NFAT Signaling Pathway (AID 444; active means well fitted curve in either direction with a large enough effect, not every such curve was filed as active;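 further: carbachol stimulus at about its EC50 of 1 µM final; on the % scale 0 is the no-effect control and ±100 the full control effect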); conditions: Jurkat NFAT-bla M1, carbachol, beta-lactamase ratio, 5 h; at 7.69 µM (top of the series) unless noted
How it was run: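 Read-out: CCF4 FRET ratio (460 nm/530 nm) after 1 h RT dye loading, used for %activity and AC50 from titration series. Cells: Jurkat NFAT-β-lactamase/M1 line, treated with compound plus 1 uM carbachol for 5 h, 37 °C.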

[4] = Stat Signaling Pathway (AID 446; active means well fitted curve in either direction with a large enough effect, not every such curve was filed as active;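 further: ME-180 cervical cancer cells given 40 pM IL-6 alongside compound; SIE-controlled beta-lactamase reporter measured as 460/530 nm FRET emission ratio; on the % scale 0 is the no-effect control and ±100 the full control effect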); conditions: ME-180 SIE beta-lactamase reporter, IL-6 stimulated, 5 h; at 7.69 µM (top of the series) unless noted
How it was run: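 FRET read-out (405 nm excitation, 460/530 nm emission) of a beta-lactamase reporter under a STAT-inducible element in ME-180 cervical carcinoma cells. Cells with compound receive 40 pM IL-6 for 5 h. Values are normalised to AC90 stimulation and AC90 JAK-inhibitor controls.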

[5] = target: Glucocorticoid receptor (Homo sapiens) (UniProt P04150); assay: GR-GFP Redistribution (AID 450;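 active means compounds whose dose series gives a full or clear partial fitted curve of increased nuclear translocation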; further: potency means the concentration at half of the fitted maximal effect); conditions: U2OS GR-GFP nuclear translocation, laser cytometry, 2 h
[6] = target: Glucocorticoid receptor (Homo sapiens) (UniProt P04150); assay: GR-EFC Redistribution (AID 451; calls by dose curve; further: potency means the concentration at half of the fitted maximal effect); conditions: CHO-K1 GR-EFC translocation, beta-gal luminescence, 2 h
How it was run: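 Translocation of GR-ED fusion to nuclear EA restores b-gal, read by luminescence after 1 h room-temperature detection. Engineered CHO-K1 biosensor cells, 1,000/well, exposed 2 h at 37 C to titrations up to 46 uM final.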

[7] = target: Mitogen-activated protein kinase 10 (Mus musculus) (UniProt Q61831); assay: JNK3 AlphaScreen Assay (AID 530; active means well fitted curve in either direction with a large enough effect, not every such curve was filed as active;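 further: kinase came from lysate of stimulated human HepG2 cells; signal reports phosphorylation of biotinylated GST-cJun 1-79 at Ser73 with 10 µM ATP; on the % scale 0 is the no-effect control and ±100 the full control effect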); conditions: JNK3 lysate, c-Jun phosphorylation; series mostly up to 57.1 µM
How it was run: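 qHTS titrations with 15 min compound pre-incubation before adding ATP (10 uM final). Read-out: AlphaScreen of Ser73-phosphorylated biotin-GST-cJun using HepG2 lysate JNK3 activated by IL-1β and TNFα.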

[8] = target: 3',5'-cyclic-AMP phosphodiesterase 4B (Homo sapiens) (UniProt Q07343); assay: qHTS Assay for Inhibitors of PDE-IV (AID 607; active means well fitted activation curve with a large enough effect in the main read-out, with a control signal flat, not every such curve was filed as active; further: % of control where 0% means no effect); conditions: HEK293 ACTOne CNG channel cells, membrane potential fluorescence; series mostly up to 22.9 µM
How it was run: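 Cell-based read-out of cAMP via a modified cyclic nucleotide-gated channel and membrane potential dye (535/590 nm) in HEK293 cells expressing PDE4 endogenously. Compounds tested up to 22.9 uM final; 100 uM RO 20-1724 reference.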

[9] = qHTS Assay for Lipid Storage Modulators (AID 1519; calls by dose curve); conditions: Drosophila S3 cells, BODIPY lipid droplet/cell ratio, laser cytometry, cells loaded with oleic acid; for activity change, negative = inhibition: at 57.5 µM (top of the series)
How it was run: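 Cells seeded at 5,000 per well were treated with compounds over a concentration series and loaded with oleic acid (400 uM, as added). Lipid droplet fluorescence (488 nm excitation, 500-530 nm channel) was read by laser-scanning cytometry and normalized to 20 uM Triacsin C.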

[10] = target: Dual specificity protein kinase CLK4 (Homo sapiens) (UniProt Q9HAZ1); assay: qHTS Assay for Inhibitors of CDC-like Kinase 4 (Kinase-Glo Assay) (AID 1770); conditions: recombinant Clk4, Kinase-Glo ATP depletion luminescence; series mostly up to 66.7 µM; further: on the % scale 0 is the no-effect control and ±100 the full control effect; nearly all actives have a fitted effect of over 65% in size
How it was run: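 Recombinant human Clk4 (25 nM) phosphorylated RS repeat peptide (100 uM) with 1 uM ATP in Tris pH 7.5/MgCl2/EGTA/DTT/Triton buffer for 4.5 h at room temperature. Residual ATP was quantified by Kinase-Glo luciferase luminescence.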

[11] = target: Dual specificity protein kinase CLK4 (Homo sapiens) (UniProt Q9HAZ1); assay: qHTS Assay for Inhibitors of CDC-like Kinase 4 (ADP-Glo Assay) (AID 1771); conditions: recombinant CLK4, ADP-Glo luminescence; series mostly up to 80 µM; further: on the % scale 0 is the no-effect control and ±100 the full control effect; nearly all actives have a fitted effect of over 70% in size
How it was run: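 Compounds are pin-transferred onto substrate mix (100 uM RS peptide, 1 uM ATP), then 25 nM Clk4 is added. After 1 hr at room temperature, ADP-Glo reagent runs 45 min, detection reagent 30 min, then luminescence is read.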

[12] = target: Dual specificity protein kinase CLK4 (Homo sapiens) (UniProt Q9HAZ1); assay: qHTS Assay for Inhibitors of CDC-like Kinase 4 (ADP-FP Assay) (AID 1795); conditions: Transcreener ADP fluorescence polarization; series mostly up to 50 µM; further: on the % scale 0 is the no-effect control and ±100 the full control effect; nearly all actives have a fitted effect of over 60% in size
How it was run: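 Recombinant human Clk4 (6.25 nM) phosphorylated RS repeat peptide (100 uM) with 1 uM ATP in Tris pH 7.5/MgCl2/EGTA/DTT/Triton buffer for one hour. ADP was quantified by Transcreener competitive fluorescence polarization against an ADP calibration curve.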

[13] = target: Ubiquitin carboxyl-terminal hydrolase 1 (Homo sapiens) (UniProt O94782); assay: Inhibitors of USP1/UAF1: Pilot qHTS (AID 504865); conditions: purified USP1/UAF1, Ub-rhodamine cleavage fluorescence; series mostly up to 54.9 µM;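 further: rhodamine fluorescence freed from ubiquitin-rhodamine substrate followed over time; top concentration of the series differs between compounds; on the % scale 0 is the no-effect control and ±100 the full control effect; nearly all actives have a fitted effect of over 35% in size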
How it was run: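 USP1/UAF1 complex (1nM) preincubated with compound 15 min at room temperature, then Ub-Rho substrate (150nM final) added. Fluorescence read kinetically at 480/540 nm, 6 reads every 60 seconds. Buffer: 50mM HEPES pH 7.8, 0.5mM EDTA, 0.1 mg/ml BSA, 1mM TCEP, 0.01% Tween-20.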

[14] = Primary qHTS for small molecule stabilizers of the endoplasmic reticulum resident proteome: Secreted ER Calcium Modulated Protein (SERCaMP) assay (AID 1508630); conditions: SH-SY5Y GLuc-SERCaMP (Gaussia luciferase released on ER calcium loss) secretion, thapsigargin, luminescence; series mostly up to 38.4 µM; further: on the % scale 0 is the no-effect control and ±100 the full control effect
How it was run: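 The SH-SY5Y reporter protocol was run at 3 concentrations up to 38.3 uM (primary) or 11 concentrations (follow-up): 16 h compound, 100 nM thapsigargin for 4 h, then extracellular luciferase luminescence.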

[15] = qHTS Assay for Identification of Small Molecule Agonists for Hypoxia Response Element Signaling Pathway (AID 914; active means well fitted activation curve with a large enough effect in the signal ratio, with a control signal flat, not every such curve was filed as active; the % refers to the signal ratio; further: % of control where 0% means no effect); conditions: ME-180 (cervical carcinoma) HRE-bla reporter, beta-lactamase ratio, CoCl2, 17 h; activation: stronger effect = higher value
How it was run: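 HRE-bla ME-180 cells with beta-lactamase reporter under hypoxia response element, compounds with EC50 CoCl2 for 17 hours at 37 C. CCF4 substrate, 460nm/530nm emission ratio gave %Activity; AC50 from titration series.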

[16] = target: Cytochrome P450 3A4 (Homo sapiens) (UniProt P08684); assay: qHTS Assay for Inhibitors and Substrates of Cytochrome P450 3A4 (AID 884); conditions: recombinant CYP3A4, Luciferin-PPXE luminescence; series mostly up to 57.1 µM; further: potency means the concentration at half of the fitted maximal effect; nearly all actives have a fitted effect of over 50% in size
How it was run: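 Luminescent readout of luciferin produced by CYP3A4 (20 nM) dealkylation of Luciferin-PPXE, 25 uM (its KM). NADPH-driven reaction ran 60 min at RT after 10 min compound preincubation; data scaled to 57 uM ketoconazole as 100% inhibition.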

[17] = target: Cytochrome P450 3A4 (Homo sapiens) (UniProt P08684); assay: qHTS Assay for Activators of Cytochrome P450 3A4 (AID 885); conditions: recombinant CYP3A4, Luciferin-PPXE luminescence, 60 min; series mostly up to 57.1 µM; further: nearly all actives have a fitted effect of over 65% in size
How it was run: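 Luminescent readout of luciferin formed from 25 uM Luciferin-PPXE (KM level) by 20 nM CYP3A4 in 200 mM KPO4, with 60 min NADPH-driven reaction at room temperature after 10 min compound exposure. Ketoconazole (57 uM) defined 100% inhibition.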

[18] = measured here: cell count channel max response
[19] = measured here: lipid channel max response

Chain of Ubiquitin carboxyl-terminal hydrolase 1 (Homo sapiens) (O94782 whole entry, looked up): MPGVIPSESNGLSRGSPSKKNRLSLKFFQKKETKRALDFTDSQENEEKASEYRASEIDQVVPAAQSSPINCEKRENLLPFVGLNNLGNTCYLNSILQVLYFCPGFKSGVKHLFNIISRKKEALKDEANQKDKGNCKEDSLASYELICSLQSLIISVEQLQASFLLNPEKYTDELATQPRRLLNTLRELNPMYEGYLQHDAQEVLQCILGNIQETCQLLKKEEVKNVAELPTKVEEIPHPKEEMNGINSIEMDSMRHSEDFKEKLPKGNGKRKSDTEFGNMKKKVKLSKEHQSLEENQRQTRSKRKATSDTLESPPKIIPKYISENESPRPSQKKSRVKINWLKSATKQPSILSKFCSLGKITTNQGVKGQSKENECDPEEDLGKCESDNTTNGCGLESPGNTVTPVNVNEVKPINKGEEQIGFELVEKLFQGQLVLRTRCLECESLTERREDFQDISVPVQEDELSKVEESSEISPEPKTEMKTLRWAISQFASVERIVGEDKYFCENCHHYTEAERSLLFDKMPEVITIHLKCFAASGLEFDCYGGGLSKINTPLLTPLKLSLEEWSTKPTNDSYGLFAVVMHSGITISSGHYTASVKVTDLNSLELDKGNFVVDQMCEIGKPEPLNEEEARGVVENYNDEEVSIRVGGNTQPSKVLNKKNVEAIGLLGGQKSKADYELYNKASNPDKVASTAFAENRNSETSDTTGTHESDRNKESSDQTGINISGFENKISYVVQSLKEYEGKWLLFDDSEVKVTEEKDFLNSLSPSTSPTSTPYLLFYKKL
Chain of Glucocorticoid receptor (Homo sapiens) (P04150 whole entry, looked up, the tested form may be a part): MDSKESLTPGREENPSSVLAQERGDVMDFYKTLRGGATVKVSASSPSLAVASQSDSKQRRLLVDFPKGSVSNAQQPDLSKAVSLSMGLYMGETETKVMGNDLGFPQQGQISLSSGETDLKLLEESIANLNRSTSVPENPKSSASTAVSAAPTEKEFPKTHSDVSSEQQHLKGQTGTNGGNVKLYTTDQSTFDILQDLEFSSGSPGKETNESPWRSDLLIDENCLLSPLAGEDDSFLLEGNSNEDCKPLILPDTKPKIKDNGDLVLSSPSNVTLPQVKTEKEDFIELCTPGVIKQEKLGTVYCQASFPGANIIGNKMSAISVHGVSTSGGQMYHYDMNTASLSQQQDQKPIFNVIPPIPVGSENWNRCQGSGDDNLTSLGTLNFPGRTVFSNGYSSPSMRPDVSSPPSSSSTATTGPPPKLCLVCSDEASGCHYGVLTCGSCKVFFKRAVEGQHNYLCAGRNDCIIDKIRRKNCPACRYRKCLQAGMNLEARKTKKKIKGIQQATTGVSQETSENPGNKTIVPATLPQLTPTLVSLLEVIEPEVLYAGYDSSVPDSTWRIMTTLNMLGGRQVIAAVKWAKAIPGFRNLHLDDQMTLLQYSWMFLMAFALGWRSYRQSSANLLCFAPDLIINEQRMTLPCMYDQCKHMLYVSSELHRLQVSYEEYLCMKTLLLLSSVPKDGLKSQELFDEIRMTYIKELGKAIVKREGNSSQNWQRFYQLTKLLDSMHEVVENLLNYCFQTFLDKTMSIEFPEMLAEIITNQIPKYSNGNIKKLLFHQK
Chain of Dual specificity protein kinase CLK4 (Homo sapiens) (Q9HAZ1 whole entry, looked up): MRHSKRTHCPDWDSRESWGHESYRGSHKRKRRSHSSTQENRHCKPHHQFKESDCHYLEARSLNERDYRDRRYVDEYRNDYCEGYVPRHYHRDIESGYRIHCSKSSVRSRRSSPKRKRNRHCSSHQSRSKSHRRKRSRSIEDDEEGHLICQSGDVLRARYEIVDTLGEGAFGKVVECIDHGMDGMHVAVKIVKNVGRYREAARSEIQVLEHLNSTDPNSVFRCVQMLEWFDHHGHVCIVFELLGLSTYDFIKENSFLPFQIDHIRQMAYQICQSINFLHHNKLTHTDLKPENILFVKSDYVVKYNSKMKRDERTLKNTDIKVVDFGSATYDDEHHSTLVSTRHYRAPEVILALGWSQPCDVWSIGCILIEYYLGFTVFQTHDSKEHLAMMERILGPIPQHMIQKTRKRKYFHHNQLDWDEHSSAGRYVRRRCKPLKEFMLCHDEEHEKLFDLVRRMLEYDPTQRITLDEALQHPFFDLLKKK
Chain of 3',5'-cyclic-AMP phosphodiesterase 4B (Homo sapiens) (Q07343 whole entry, looked up): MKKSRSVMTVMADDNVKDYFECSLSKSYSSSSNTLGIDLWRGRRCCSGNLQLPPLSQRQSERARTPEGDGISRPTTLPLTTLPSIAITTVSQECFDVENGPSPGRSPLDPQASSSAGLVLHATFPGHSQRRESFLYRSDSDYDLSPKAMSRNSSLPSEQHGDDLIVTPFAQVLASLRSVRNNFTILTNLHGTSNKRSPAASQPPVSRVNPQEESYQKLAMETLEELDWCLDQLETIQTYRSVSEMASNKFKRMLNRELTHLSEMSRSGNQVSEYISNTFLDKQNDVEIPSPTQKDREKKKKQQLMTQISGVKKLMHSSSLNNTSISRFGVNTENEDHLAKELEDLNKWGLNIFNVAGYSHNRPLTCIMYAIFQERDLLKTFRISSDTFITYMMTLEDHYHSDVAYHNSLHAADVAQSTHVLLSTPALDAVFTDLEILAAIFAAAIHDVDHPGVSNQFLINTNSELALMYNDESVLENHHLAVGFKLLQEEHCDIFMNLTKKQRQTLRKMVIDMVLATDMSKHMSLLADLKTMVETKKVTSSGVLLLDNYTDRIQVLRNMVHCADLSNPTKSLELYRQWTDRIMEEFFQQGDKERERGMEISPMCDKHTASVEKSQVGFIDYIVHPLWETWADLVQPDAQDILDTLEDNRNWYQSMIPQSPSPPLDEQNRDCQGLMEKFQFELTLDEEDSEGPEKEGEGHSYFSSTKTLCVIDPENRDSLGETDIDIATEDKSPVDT
Chain of Lysosomal acid glucosylceramidase (Homo sapiens) (P04062 whole entry, looked up): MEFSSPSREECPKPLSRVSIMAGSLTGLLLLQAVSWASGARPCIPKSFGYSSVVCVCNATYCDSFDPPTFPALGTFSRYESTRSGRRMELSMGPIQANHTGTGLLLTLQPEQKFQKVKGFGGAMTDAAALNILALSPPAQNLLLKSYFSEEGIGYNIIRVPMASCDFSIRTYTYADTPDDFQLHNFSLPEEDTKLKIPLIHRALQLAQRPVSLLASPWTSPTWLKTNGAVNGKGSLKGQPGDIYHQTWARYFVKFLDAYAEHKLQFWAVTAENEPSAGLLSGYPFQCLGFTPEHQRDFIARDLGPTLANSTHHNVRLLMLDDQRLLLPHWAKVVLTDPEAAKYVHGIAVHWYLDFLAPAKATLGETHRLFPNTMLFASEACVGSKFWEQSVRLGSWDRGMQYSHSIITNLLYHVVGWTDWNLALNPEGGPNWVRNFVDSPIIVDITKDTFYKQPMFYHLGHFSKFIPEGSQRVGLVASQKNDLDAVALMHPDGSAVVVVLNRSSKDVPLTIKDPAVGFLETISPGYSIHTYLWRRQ
Chain of Cytochrome P450 3A4 (Homo sapiens) (P08684 whole entry, looked up): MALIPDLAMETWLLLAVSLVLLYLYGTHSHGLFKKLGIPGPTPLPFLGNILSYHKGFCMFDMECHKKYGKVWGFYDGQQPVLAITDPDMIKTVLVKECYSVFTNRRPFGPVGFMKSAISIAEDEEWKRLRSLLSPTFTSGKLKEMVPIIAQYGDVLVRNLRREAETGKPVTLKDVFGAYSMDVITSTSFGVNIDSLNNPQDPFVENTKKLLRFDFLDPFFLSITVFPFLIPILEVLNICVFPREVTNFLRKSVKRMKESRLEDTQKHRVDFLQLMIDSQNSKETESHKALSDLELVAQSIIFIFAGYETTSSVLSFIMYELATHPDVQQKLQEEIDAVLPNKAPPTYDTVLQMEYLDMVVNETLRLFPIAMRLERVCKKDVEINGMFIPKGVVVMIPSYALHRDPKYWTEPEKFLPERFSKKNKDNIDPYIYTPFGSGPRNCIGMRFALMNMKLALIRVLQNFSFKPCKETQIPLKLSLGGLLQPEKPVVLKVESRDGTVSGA

COc1ncc2nc(-c3ccc(F)cc3)c(=O)n(-c3ccccc3)c2n1
-1.99%: max response [9, 19]
-0.95%: max response [9, 18]
inactive: Potency [1] > 11.4 µM | activity change, negative = inhibition [2] -5.39% | activity change, negative = inhibition [3] -7.66% | activity, negative = inhibition [4] -2.33% | Potency [5] > 9.22 µM | Potency [6] > 46 µM | outcome [7] | Potency [8] | activity change, negative = inhibition [9] 2.16% | Potency [10] | Potency [11] | Potency [12] | Potency [13] | Potency [14]

Cc1nc2cnc(Nc3ccccc3)nc2n(Cc2ccc(F)cc2)c1=O
inactive: Potency [1] > 11.4 µM | activity change, negative = inhibition [2] -12.8% | activity change, negative = inhibition [3] -23.6% | activity, negative = inhibition [4] 2.69% | Potency [5] > 9.22 µM | Potency [6] > 46 µM | outcome [7] | Potency [8] | activity change, negative = inhibition [9] 1.06% | Potency [10] | Potency [11] | Potency [12] | Potency [13] | Potency [14]
6.57%: max response [9, 19]
7.11%: max response [9, 18]

COCCn1c(=O)c(-c2cccc(C#N)c2)nc2cnc(OC)nc21
22%: max response [9, 19]
inactive: Potency [1] > 11.4 µM | activity change, negative = inhibition [2] -22.4% | activity change, negative = inhibition [3] 4.96% | activity, negative = inhibition [4] -9.77% | Potency [5] > 9.22 µM | Potency [6] > 46 µM | outcome [7] | Potency [8] | activation [15] -7.08% | activity change, negative = inhibition [9] 4.12% | Potency [10] | Potency [11] | Potency [12] | Potency [13] | Potency [14]
19.6%: max response [9, 18]

Cc1noc(C)c1-c1cncnc1NCc1cccnc1
active: Potency [16] 3.16 µM
inactive: Potency [1] > 11.4 µM | activity change, negative = inhibition [2] 1.35% | activity change, negative = inhibition [3] 4.9% | activity, negative = inhibition [4] 14.8% | Potency [5] > 46 µM | Potency [6] > 46 µM | outcome [7] | Potency [8] | Potency [17] | activity change, negative = inhibition [9] 2.36% | Potency [10] | Potency [11] | Potency [12] | Potency [13] | Potency [14]
4.31%: max response [9, 18]
5.44%: max response [9, 19]

COc1cccc(Cn2c(=O)c(C)nc3cnc(Nc4ccccc4)nc32)c1
9.21%: max response [9, 19]
inactive: Potency [1] > 11.4 µM | activity change, negative = inhibition [2] -15.3% | activity, negative = inhibition [4] -3.72% | Potency [5] > 9.22 µM | Potency [6] > 46 µM | outcome [7] | Potency [8] | activity change, negative = inhibition [9] 0.284% | Potency [10] | Potency [11] | Potency [12] | Potency [13] | Potency [14]
11.6%: max response [9, 18]
